Rows were chosen to be rich in hits. Some 18% of all compounds tested hit in one or more screens of this group.
IL1B secr inh – inflammasome signaling inhibition, IL-1 beta readout; activity change, % at 57.5 µM; THP-1 LPS/ATP IL-1B secretion, AlphaLISA, 16 h; hits give low values; 360,000 tested, 4.7% active; in the data active means activity change below about -50%; inconclusive means mostly about -30% to -49%
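Secreted IL-1B measured by AlphaLISA bead assay after 16 h compound exposure of THP-1 cells; compounds (final up to 57.5 uM) added 1 h before LPS (250 ng/mL) and ATP (1.25 mM) stimulation; lower signal means less secretion.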
TDP1 cell CPT – DT40-hTDP1 cell growth loss with CPT; AID 686979; 420,000 tested, 12% active; Potency, µM (series often up to 46.2 µM), inactives show at the highest dose activity change, negative = growth inhibition, usual class: inhibitors; chicken DT40 Tdp1-/-;hTDP1 cells + 20 nM CPT, ATP luminescence, 48 h; further: potency means the concentration at half of the fitted maximal effect; nearly all actives have a fitted effect of over 55% in size
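Chicken DT40 Tdp1-/- cells complemented with human TDP1, 400 cells/well, exposed to compounds plus 20 nM camptothecin for at least 48 h at 37 C; viability read as ATP content by CellTiter-Glo luminescence.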
CtBP-E1A blk – inhibitors of CtBP/E1A interaction; activity change, % (test concentration not listed); 340,000 tested, 0.49% active; AlphaScreen GST-E1A/His-CtBP binding, 1536-well; hits give low values; in the data active means activity change below about -65%; inconclusive means mostly about -30% to -63%
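In 5 uL wells, 23 nL compound meets equimolar GST-E1A and His-CtBP (5X stock 125 nM each) for 2 h, 37 °C. Beads (5X, 50 ug/mL) then 1 h, 37 °C, dark.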
TDP1 block – TDP1 (human) enzyme inhibition; recombinant TDP1, AlphaScreen DNA substrate cleavage; Potency, µM (highest dose often 130 µM), for inactives: at the top dose activity change, negative = inhibition, actives largely listed as inhibitors; 350,000 tested, 0.28% active; AID 485290; further: potency means the concentration at half of the fitted maximal effect; nearly all actives have a fitted effect of over 40% in size
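Enzyme-compound mixtures sat 15 min at room temperature, followed by a 5 min reaction with 15 nM final substrate and 10 min with AlphaScreen beads. Recombinant human Tdp1 was used at 1 nM final.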
DT40 TDP1 no CPT – qHTS for Inhibitors of human tyrosyl-DNA phosphodiesterase 1 (TDP1): qHTS in cells in absence of CPT | 420,000 tested, 15% active | DT40 Tdp1-/- hTDP1 cells, no CPT, ATP luminescence, 48 h | Potency, µM (series often up to 46.2 µM), inactives show at the highest dose activity change, negative = growth inhibition, hits mostly inhibitors | AID 686978, 2013; further: potency means the concentration at half of the fitted maximal effect; nearly all actives have a fitted effect of over 55% in size
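DT40 Tdp1-/-;hTDP1 cells, no CPT (DMSO vehicle only), 400 cells/well; compounds pin-transferred; ≥48 hr, 37 °C; CellTiter-Glo 30 min RT dark, luminescence read.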
Six1-Eya2 blk – Six1/Eya2 interaction inhibition; activity change, % (test concentration not listed); 360,000 tested, 0.56% active; AlphaScreen GST-Six1/His-Eya2 binding, biochemical; hits give low values; Q15475+O00167; in the data active means activity change below about -65%; inconclusive means mostly about -30% to -63%
Target sequence (O00167 whole entry, looked up): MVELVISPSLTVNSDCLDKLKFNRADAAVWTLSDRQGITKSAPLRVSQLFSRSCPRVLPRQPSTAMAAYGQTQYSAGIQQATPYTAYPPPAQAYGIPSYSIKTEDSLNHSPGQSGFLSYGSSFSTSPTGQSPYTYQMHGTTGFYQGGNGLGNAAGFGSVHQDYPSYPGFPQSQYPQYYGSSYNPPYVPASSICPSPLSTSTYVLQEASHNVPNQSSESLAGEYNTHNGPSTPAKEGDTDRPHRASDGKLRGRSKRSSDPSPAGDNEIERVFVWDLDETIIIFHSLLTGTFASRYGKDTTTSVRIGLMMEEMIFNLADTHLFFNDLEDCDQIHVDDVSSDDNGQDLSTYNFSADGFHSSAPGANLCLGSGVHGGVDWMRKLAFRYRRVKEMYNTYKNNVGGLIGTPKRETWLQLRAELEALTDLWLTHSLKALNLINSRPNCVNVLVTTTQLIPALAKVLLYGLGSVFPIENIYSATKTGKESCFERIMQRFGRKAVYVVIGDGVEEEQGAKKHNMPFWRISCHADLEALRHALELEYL
Target sequence (Q15475 whole entry, looked up): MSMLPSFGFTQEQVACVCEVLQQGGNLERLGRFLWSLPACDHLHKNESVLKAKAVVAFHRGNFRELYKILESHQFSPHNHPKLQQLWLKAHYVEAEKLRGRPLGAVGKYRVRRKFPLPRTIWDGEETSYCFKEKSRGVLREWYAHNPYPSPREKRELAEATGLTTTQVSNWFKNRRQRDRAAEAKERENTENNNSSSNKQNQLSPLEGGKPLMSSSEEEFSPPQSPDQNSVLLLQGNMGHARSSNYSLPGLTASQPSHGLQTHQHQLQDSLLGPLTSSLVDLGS
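GST-Six1 + His-Eya2 (5X stock: 250/500 nM); Tris pH 8.0, 300 mM NaCl, 0.05% BSA, 0.02% Tween 20; GSH donor/Ni acceptor beads; 1 h 37 °C dark; AlphaScreen readout.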
Numbers without * were called inactive; ? = inconclusive; / = no result shown; [ ] = another dose, or the depositor's remark. Unless noted, the call rests on the fitted dose curve; in most records, active means well fitted curve in the direction sought with a large enough effect; inconclusive means small, poorly fitted or top-dose-only effect, or another doubt; inactive means no such curve, though single readings can be large; an effect the other way counts as inactive or inconclusive. On the % scale 0 is the no-effect control and ±100 the full control effect.

SMILES | IL1B secr inh | TDP1 cell CPT | CtBP-E1A blk | TDP1 block | DT40 TDP1 no CPT | Six1-Eya2 blk
CC(C)n1ncc2c(C(=O)N3CCN(S(=O)(=O)c4cccc(F)c4)CC3)cc(C3CC3)nc21 | 22 | -1% | 13 | / | 14% | 0
COC(=O)[C@H](CCSC)NC(=O)Nc1cccc(C)c1C | / | 8% | -6 | 3% | -6% | -2
CC(C)C1Nc2c(O)cc(Cl)c([N+](=O)[O-])c2C2C=CCC21 (stereo not given) | 65 | ? | -17 | 7% | ? | -13
Cc1ccc(OCc2cc(C(=O)N3CCC(C(O)C(C)C)CC3)no2)cc1C (stereo not given) | -17 | ? | 2 | 6% | ? | -1
Clc1ccc(-c2nnn3c2nc(N2CCCCC2)c2ccccc23)cc1 | / | 1% | / | -1% | 0% | /
CC(=O)Nc1ccc(S(=O)(=O)N2CCN(CC(O)COc3ccc4ccccc4c3)CC2)cc1 (stereo not given) | -61* | ? | 40 | 9% | ? | 18
COc1ccc(CNC(=O)C2CCN(C(=O)c3ccc(-c4ccccc4)cc3)CC2)cc1 | -20 | ? | -6 | 1% | ? | -5
Cc1nn(Cc2ccc(Cl)cc2)c(C)c1NC(=O)Cn1nc([N+](=O)[O-])c(Cl)c1C | 53 | -23% | 0 | -1% | ? | 27
Nc1nc2n(n1)C(c1ccco1)CC(c1ccc(Cl)cc1)N2 (stereo not given) | 0 | -18% | -1 | 0% | -19% | -3
N#CCC(=O)N/N=C\c1ccccc1OC/C=C/c1ccccc1 | -28 | 5.8µM* | ? | 0% | 4.1µM* | ?
COc1cccc(N2CCN(c3nc(-c4ccccc4C)cc(=O)[nH]3)CC2)c1 | -73* | -49% | ? | 8% | ? | -14
O=C(Cn1cnc2c(cnn2-c2ccc(F)cc2)c1=O)N1CCN(c2ccccc2F)CC1 | -2 | -20% | -5 | -1% | -29% | 4
CCN(CC)c1nc(-c2ccc(C(C)(C)C)cc2)nc2ccccc12 | / | 23µM* | / | 5%[2.28 µM] | ? | /
CC1CCCC(C)N1CCCNC(=O)c1cc2c(s1)-c1ccccc1OC2 (stereo not given) | -9 | ? | 0 | 1% | ? | -5
Cc1ccc(C(=O)OCC(=O)c2c[nH]c3ccccc23)cc1NC(=O)c1ccco1 | ? | ? | -17 | 5% | 21µM* | -2
CCCCCCCCCCCCCCCCCC(=O)OC[C@@H](O)[C@H]1OC[C@H](O)[C@H]1O | / | -17% | / | 4% | -18% | /
Oc1ccccc1/C=N/Nc1ccccc1 | 24 | -10% | 0 | 3% | -6% | -15
O=C(CN1CCN(c2cccc(Cl)c2)CC1)Nc1ccc([N+](=O)[O-])cc1C(=O)Nc1ccccc1F | 16 | ? | / | 5% | 23µM* | -6
CN(CC(=O)Nc1c(Cl)cccc1Cl)C(=O)c1ccccc1-c1nc2ccccc2s1 | -53* | -1% | -2 | 6% | ? | -3
CCC(C)Sc1cccc(-c2nc3ccccn3c2NCc2ccccc2)c1 (stereo not given) | ? | ? | 5 | 1% | ? | 0
Cc1[nH]c2ccccc2c1C(=O)COC(=O)c1cccc(S(=O)(=O)N2CCCCC2)c1 | 25 | 18µM* | -7 | 3% | ? | -8
O=Cc1cn[nH]c1-c1ccccc1 | 4 | 2% | / | -4% | -20% | 1
C=C1CCN([C@@H](Cc2ccccc2)C(=O)NCc2ccccc2)S(=O)(=O)c2ccccc21 | 4 | -24% | 0 | / | ? | 1
COc1ccc(NC(=O)CSc2nc3ccccc3n2CC(=O)N(C)c2ccc(F)cc2)cc1 | / | ? | / | -1% | 15µM* | /
CCC(C)C(=O)Nc1ccc(OC)cc1OC (stereo not given) | -13 | 4% | -5 | 8% | 2% | -1
SMILES | IL1B secr inh | TDP1 cell CPT | CtBP-E1A blk | TDP1 block | DT40 TDP1 no CPT | Six1-Eya2 blk
COc1ccc(S(=O)(=O)N2CCOCC2)cc1NC(=O)c1c(-c2ccccc2)noc1C | -19 | 3% | 0 | 3% | -22% | -11
CCOC(=O)c1cc2c(N)c(C(=O)c3cc(C#N)c(SC)nc3C)sc2nc1C | 15 | 13µM* | -11 | -5% | 10µM* | -3
CS(=O)(=O)Nc1cccc(NC(=O)C2Cc3c(-c4ccccc4)ccnc3O2)c1 (stereo not given) | -2 | 10µM* | -21 | / | 7.3µM* | 8
CC(=O)c1c(O)c2cccc3c2n(c1=O)CCC3 | 9 | 7% | / | / | -21% | -1
COc1ccc(CN2CCC[C@]3(N[C@H](c4ccc(OC)cc4)[C@@H]4C(=O)N(Cc5ccccc5)C(=O)[C@@H]43)C2=O)cc1 | -7 | 21µM* | -12 | / | 16µM* | -1
Cc1[nH]c2ccccc2c1C(C[N+](=O)[O-])c1cccs1 (stereo not given) | -96* | ? | -1 | 7% | ? | 0
Cc1ccc(-n2nnnc2SCC(=O)Nc2cccnc2Cl)cc1 | 18 | -12% | 4 | 5% | ? | 12
CC(C)(C)c1ccc(C(=O)Nc2cccc(-n3cnnn3)c2)cc1 | -14 | ? | / | 1% | 2.6µM* | -1
CN(C(=S)Nc1cccnc1)c1ccc(O)cc1 | 5 | -23% | -4 | -8% | ? | 3
NCCCC[C@H](NC(=O)[C@H](CS)NC(=O)[C@@H](N)Cc1cnc[nH]1)C(=O)N[C@@H](Cc1ccccc1)C(=O)N[C@@H](Cc1c[nH]c2ccccc12)C(=O)N[C@@H](Cc1c[nH]c2ccccc12)C(=O)O | / | / | / | 21% | / | /
O=[N+]([O-])c1ccc(N/N=C/c2ccc(O)c(O)c2O)c(S(=O)(=O)N2CCOCC2)c1 | 5 | 4.1µM* | -19 | 8% | ? | -22
COc1ccc(Cl)cc1NC(=O)c1nc(S(C)(=O)=O)ncc1N(Cc1ccc(C)cc1)Cc1ccco1 | / | 8.2µM* | / | 3% | 9.2µM* | /
COc1cc(NC(=O)c2cc(S(=O)(=O)N3CCC(C)CC3)cn2C)cc(OC)c1OC | / | 2% | / | -1% | -10% | /
Cc1ccc(-n2cc(-c3ccccc3)nc2S(=O)(=O)CC(=O)Nc2ccc(F)cc2)cc1 | / | 23µM* | / | 6% | ? | /
CC(=O)NCc1ccc(-c2csc(NC(=O)CCc3nc4ccccc4c(=O)[nH]3)n2)s1 | 20 | ? | -3 | -2% | ? | -21
CC(C)CC1NC(=O)c2cc3ccccc3cc2-n2c1nc1cc(Cl)ccc1c2=O (stereo not given) | 73 | ? | -1 | / | 18µM* | -4
Cc1ccc2c(c1)COc1c3ccc(C(=O)NC(C)C)cc3nn1-2 | -2 | ? | -2 | 6% | 10µM* | -4
O=C(/C=C/c1cccs1)c1ccc(Br)cc1 | ? | ? | -1 | 2% | ? | 5
COc1ccc(NC(=O)c2ccc3[nH]c(C)c(C)c3c2)cc1 | ? | ? | -11 | / | -27% | -1
O=C(CC1C(=O)CCCC1=O)c1ccccc1 | -204* | 13µM* | -2 | 1% | ? | 6
COc1cccc(CNC(=O)CSc2nnc(C)c3c(C)n(-c4ccccc4)nc23)c1 | / | ? | / | 6% | 18µM* | /
